# Screening results: PubChem BioAssay, National Center for Advancing Translational Sciences (NCATS)
# In the library only some 7.3% were active in any assay of this set; here they are far more common.
# FLuc counter: counter-screen for miR-21 project: firefly luciferase inhibitors or activators; P08659; purified FLuc, Km substrates, luminescence inhibition; Potency, µM (highest dose often 57.5 µM), without a hit: top-dose activity change, negative = inhibition, hits mostly inhibitors; 360,000 tested, 6.9% active;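 also: plate controls were vehicle for no effect and reference inhibitor for full effect; nearly all actives have a fitted effect of over 55% in size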
# Target sequence (P08659 whole entry, looked up): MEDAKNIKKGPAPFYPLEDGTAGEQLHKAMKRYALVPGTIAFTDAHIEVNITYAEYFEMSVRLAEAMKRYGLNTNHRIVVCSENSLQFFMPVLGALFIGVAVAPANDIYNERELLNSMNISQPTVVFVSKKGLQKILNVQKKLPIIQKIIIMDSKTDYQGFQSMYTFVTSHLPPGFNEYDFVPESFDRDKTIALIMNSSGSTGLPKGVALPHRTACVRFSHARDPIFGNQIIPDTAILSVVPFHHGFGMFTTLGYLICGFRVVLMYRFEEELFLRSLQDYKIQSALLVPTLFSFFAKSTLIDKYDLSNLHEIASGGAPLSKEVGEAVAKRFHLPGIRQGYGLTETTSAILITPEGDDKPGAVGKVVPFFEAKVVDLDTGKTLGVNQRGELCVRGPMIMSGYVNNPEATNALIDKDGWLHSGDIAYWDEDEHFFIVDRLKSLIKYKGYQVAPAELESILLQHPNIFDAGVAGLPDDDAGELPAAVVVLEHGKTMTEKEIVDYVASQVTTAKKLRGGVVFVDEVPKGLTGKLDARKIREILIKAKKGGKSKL
#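 Purified P. pyralis luciferase, 10 nM final, with Km-level 10 uM D-luciferin and 10 uM ATP in 50 mM Tris acetate pH 7.5, 10 mM Mg acetate, 0.01% Tween-20, 0.05% BSA; 6-point qHTS titration about 60 µM downward; luminescence read.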
# SMN2 splice up: increases expression of the SMN2 splice variant; HEK293 SMN2-luciferase splicing reporter, luminescence, 30-36 h; Potency, µM (highest dose often 46.1 µM), for inactives: top-dose activity change, positive = activation, most hits filed as activators; 210,000 tested, 2.8% active; AID 1458; also: % of control where 0% means no effect; nearly all actives have a fitted effect of over 55% in size
#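 qHTS luciferase splicing reporter: luminescence rises when SMN2 exon 7 is included in transfected HEK293 cells. Compound exposure lasted 30-36 h at 37C, with 4.5 mM final sodium butyrate as control, followed by a ONE-Glo read.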
# p53 reactivator: re-activators of mutant p53; 320,000 tested, 0.063% active; Potency, µM (doses to about 92.2 µM), without a hit: top-dose activity change, positive = activation, hits mostly activators; H1299 p53-A138V BP100-luciferase reporter, luminescence, 24 h; AID 504706; also: % of control where 0% means no effect; nearly all actives have a fitted effect of over 45% in size
#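 H1299 (p53-null), stable ts p53-A138V + BP100-Luc; 1000 cells/well, Opti-MEM/10% FBS; cpd 4 pt, 1:5; 24 h, 37 deg C, 5% CO2; detection reagent 10 min RT; luminescence.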
# ELG1 genotoxic: induces genotoxicity in HEK293T cells with luciferase-tagged ELG1; HEK293T ELG1-luciferase reporter, luminescence, 16 h; Potency, µM (series often up to 46 µM), for inactives: top-dose activity change, positive = activation, most hits filed as activators; 330,000 tested, 1.3% active; AID 504466; also: % of control where 0% means no effect; nearly all actives have a fitted effect of over 60% in size
#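 Genotoxicity was scored as increased ELG1-luciferase reporter signal, measured by ONE-Glo luminescence (30 min, room temperature). Compound or vehicle exposure of the HEK293T reporter cells lasted 16 hr at 37°C.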
# Rab9 prom act: activates the Rab9 promoter; Huh7 Rab9 promoter-luciferase reporter, luminescence, 24 h; Potency, µM (titrated, usually from 9.22 µM), for inactives: top-dose activation, negative = inhibition, hits mostly activators; 320,000 tested, 2.8% active; AID 485297; also: % of control where 0% means no effect; nearly all actives have a fitted effect of over 60% in size
#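 Luminescence read-out: Huh7 cells stably expressing Rab9-luciferase, treated 24 h with compound at 37 °C, then lysed with luciferase reagent for 10 min at ambient before reading.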
# NPC1 prom act: activators of NPC1 promoter; Huh7 NPC1 promoter luciferase reporter, 24 h; AID 485313; Potency, µM (highest dose often 9.22 µM), without a hit: top-dose activation, usual class: activators; 320,000 tested, 2.4% active; also: % of control where 0% means no effect; nearly all actives have a fitted effect of over 60% in size
#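 Cells: Huh7 expressing luciferase under the NPC1 promoter, 1500/well. Seeded 2 h, compound added, incubated 24 h at 37 °C. Luciferase reagent, 10 min ambient, then luminescence.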
# * hit, by the source's call; ? = inconclusive; · = not tested or not shown; [ ] = dose if it differs, or a comment. Calls follow the shape of the dose curve; as a rule, active = well fitted curve in the direction sought with a large enough effect; inconclusive = small, poorly fitted or top-dose-only effect, or another doubt; inactive = no such curve, though single readings can be large; an effect the other way counts as inactive or inconclusive. Potency is read from the fitted curve at half-maximal effect.
SMILES,FLuc counter,SMN2 splice up,p53 reactivator,ELG1 genotoxic,Rab9 prom act,NPC1 prom act
C=CCn1cccc(C(=O)Nc2ccc(OC)c(OC)c2)c1=O,?,-16.5%,5.3%,9.0%,3.2%,12.5%
Cc1cc(N/N=C\c2ccccc2)nc(-c2ccccc2O)n1,6.01µM*,?,?,-1.1%,22.2%,22.4%
COc1ccc(NC(=O)N(C(C)C)C2CCN(C(C)=O)CC2)c(OC)c1,-0.8%,·,·,·,·,·
COc1ccccc1CCn1c(=O)c(-c2ccccc2)nc2cncnc21,·,-13.2%,·,·,·,·
CCOc1cccc(-c2cc(C(=O)N3N=C(C)CC3(O)C(F)F)c3ccccc3n2)c1 (configuration not stated),23.9µM*,3.3%,6.5%,-1.9%,-5.2%,-9.5%
COc1ccc(-c2nnc(NC(=O)c3ccco3)s2)cc1,1.51µM*,·,?,?,0.794µM*,3.55µM*
COc1ccc(/C=C/c2nc(C#N)c(N3CCCCC3)o2)cc1OC,?,-8.4%,·,·,·,·
Fc1ccc(Nc2ccc3ccccc3n2)c(F)c1,0.757µM*,5.01µM*,?,0.82µM*,0.126µM*,0.398µM*
CN(C)CCCN(C(=O)c1ccc([N+](=O)[O-])o1)c1nc2cc3c(cc2s1)OCO3,3.0%,·,2.9%,0.0%,5.6%,-9.1%
Cc1ccc(Cl)c2c(N=Nc3ccccc3)c(O)[nH]c12,1.2µM*,·,46.7%,?,?,?
Cn1c(CN2CCOCC2)nc2cc(NC(=O)c3ccc(F)cc3)ccc21,4.5%[2.3 µM],·,24.2%,-5.6%,-2.9%,-3.3%
Cc1cccc(Nc2n[nH]c(C)c2[N+](=O)[O-])c1,15.1µM*,?,?,5.8µM*,3.16µM*,2.51µM*
Cc1ccn2c(NC3CCCC3)c(-c3ccsc3)nc2c1,23.9µM*,-30.3%,8.8%,-6.3%,-7.2%,1.5%
O=C(CCn1c(=O)c2ccccc2n(Cc2cc(=O)n3ccccc3n2)c1=O)NCc1ccco1,2.8%,-9.9%,7.9%,4.1%,-8.9%,-2.3%
Cn1cccc1/C=C1\SC(=Nc2ccccc2)NC1=O,9.53µM*,·,?,23.1µM*,21.8%,-18.3%
COc1cc(/C=C2/C(=O)NN(c3ccc(Cl)cc3)C2=O)cc(OC)c1O,12µM*,·,-2.6%,0.2%,-2.2%,0.2%
O=C(O)c1ccc(N/N=C/c2ccc3nccnc3c2)cc1,0.379µM*,·,-10.0%,?,-37.8%,-31.9%
O=C(c1csnn1)N1CCC2(CCCN(c3ccc(-c4ccccc4)cc3)C2)CC1,·,17.8µM*,·,·,·,·
Cc1ccccc1NC(=O)c1ccc2ccccc2c1,15.1µM*,·,·,?,?,?
Cc1ccc2nc(-c3cccc(N)c3)oc2c1,0.213µM*,?,?,1.64µM*,3.55µM*,0.891µM*
COc1ccc(/C(N)=N/OC(=O)c2ccc3c(c2)OCO3)cc1,2.13µM*,11.2µM*,18.8%,?,?,?
COc1ccc(-c2nnc3sc(-c4ccco4)nn23)cc1OC,-2.2%,19.7%,-2.7%,?,13.3%,-0.2%
Cc1ccc(Nc2n[nH]c(C)c2[N+](=O)[O-])cc1,19µM*,17.8µM*,?,19.2%,3.55µM*,2.82µM*
O=C(Nc1ccc2c(c1)OCO2)c1ccc(Cl)nc1,?,27.9%,22.9%,?,28.1%,26.0%
O=C(NC1=NCCS1)c1ccccc1Cl,-18.9%,·,3.5%,5.1%,4.4%,2.3%
COCCNC(=O)/C(C#N)=C/c1cc(C)n(-c2ccc(C)cc2)c1C,0.953µM*,·,6.1%,4.11µM*,1.58µM*,1.58µM*
CCOCCCNC(=O)Cn1nc(C)n2c(cc3cc(C)ccc32)c1=O,4.1%,7.2%,·,·,·,·
O=C(Nc1nc(-c2ccc3c(c2)OCO3)cs1)C1COc2ccccc2O1 (configuration not stated),?,5.7%,13.0%,0.2%,-0.2%,0.3%
COc1cccc(/C=N/n2c(SC)nnc2-c2ccccc2)c1OC,-0.9%,1.9%,-21.5%,-6.7%,8.4%,5.0%
